Screening data deposited in PubChem by The Scripps Research Institute Molecular Screening Center.
An excerpt weighted towards active compounds, which were near 3.4% of everything screened.
TEAD-YAP inh: TEAD-YAP interaction inhibition; HEK-TIYL cells, TEAD-Gal4/YAP UAS-luciferase luminescence; inhibition, % at 9.12 µM; actives 1.4% (n = 640,000); AID 1259422; in the data active = inhibition above about 32%;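 note: 0% = median of test compound wells and 100% = reference inhibitor wells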
GPR151 activ: human GPR151 activation. AID 1508602. PathHunter beta-arrestin GPR151 cells, luminescence. Q8TDV0. activation, % at 11.2 µM. actives 1% (n = 650,000); in the data active = activation above about 4.9%;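 note: 0% = median of compound wells and 100% = cells with positive control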
FBW7 act: activators of human E3 ligase FBW7; AlphaScreen FBW7–phospho-cyclin E peptide binding, activator screen; AID 1259310; Q969H0; normalized activity (activation), % at 26.1 µM; actives 0.13% (n = 650,000); in the data active = normalized activity above about 1.9%;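 note: purified mutant Fbw7 with reduced substrate affinity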
MITF inh: inhibitors of human MITF. AlphaScreen MITF homodimerization, bead proximity signal. inhibition, % at 2.6 µM. actives 0.91% (n = 650,000). AID 1259374. O75030; in the data active = inhibition above about 50%;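 note: 0% = vehicle wells with protein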
GPR151 confirm: human GPR151 activation, confirmation screen. 6,700 tested, under 10 active. AID 1508609. activation, % at 11.2 µM. shares compounds with GPR151 activ. GPR151 PathHunter beta-arrestin cells, luminescence, 90 min; % of EA-reagent control over plate median;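 active = mean percent activation across replicates above the confirmation screen cutoff of 4.91%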
GPR119 counter: counter-screen for GPR151 activators: effect on human GPR119; shares compounds with GPR151 activ; GPR119 PathHunter beta-arrestin cells, luminescence, 90 min; 0 = compound-well median, 100 = enzyme-acceptor control; activation, % at 11.2 µM; actives 0.3% (n = 6,700); AID 1508611;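 active = mean percent activation in the counterscreen above 29.09%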;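 note: counterscreen on off-target GPR119 to flag nonselective hits from the GPR151 activator screen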
Target sequence (Q8TDV5 whole entry, looked up): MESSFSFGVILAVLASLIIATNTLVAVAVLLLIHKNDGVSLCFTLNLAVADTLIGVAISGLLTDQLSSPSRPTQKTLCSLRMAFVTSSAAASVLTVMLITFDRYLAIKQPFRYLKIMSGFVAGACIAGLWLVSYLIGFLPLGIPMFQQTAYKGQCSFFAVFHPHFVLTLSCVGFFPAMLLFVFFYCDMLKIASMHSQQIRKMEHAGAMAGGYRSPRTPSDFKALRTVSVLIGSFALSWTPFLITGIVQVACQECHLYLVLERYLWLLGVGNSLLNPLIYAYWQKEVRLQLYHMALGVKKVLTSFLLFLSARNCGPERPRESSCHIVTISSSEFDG
Starred values were filed as active, the others as inactive; · = no result shown; ! = repeats disagree.

SMILES	TEAD-YAP inh	GPR151 activ	FBW7 act	MITF inh	GPR151 confirm	GPR119 counter
O=C(NCc1ccccc1)c1nnc(Cc2cccc(F)c2)o1	-9	4.9*	0	5	1	3
CCN(CC)CCN1C(=O)C2C(C(=O)Nc3ccc(C)c(Cl)c3)C3C=CC2(O3)C1C(=O)NC1CCCC(C)C1C (centres undefined)	8	0	0	-22	·	·
O=C(Nc1cc(C(F)(F)F)ccc1N1CCOCC1)c1cc([N+](=O)[O-])ccc1Cl	81*	5.6*	0	8	0	-7
COc1ccc(Br)cc1S(=O)(=O)N1CCC(C)CC1	5	0	0	4	·	·
Cn1c(SCC(=O)NC2CC2)nnc1-c1ccc(NC(=O)/C=C/c2ccccc2)cc1	1	0	0	6	·	·
O=[N+]([O-])c1ccc(Sc2nc3ccccc3s2)cc1	2	-1	0	7	·	·
COc1cccc(NC(=O)N2CCNCC2)c1	-7	23*	0	2	-1	-14
CCCCC1(CCCC)NC(=S)N(c2ccc(C)cc2)N1	-6	11*	0	15	-1	-4
CCCCCCCC(=O)N/N=C/c1ccccc1OC	6	17*	0	-4	-1	-8
CC(C)[C@@H](OCc1ccccc1)[C@H](C)/C=N/O[C@H](C)c1cn([C@H](CO)Cc2ccccc2)nn1	·	6.1*	0	-1	0	5
COc1ccc(S(=O)(=O)NCC2CCCN(C(=O)c3sccc3C)C2)cc1 (centres undefined)	17	5.5*	0	-10	1	8
C=CCOc1ccc(/C=N/NC(=O)CSc2nc(C)cc(C)n2)cc1OCC	4	12*	0	12	1	4
Cc1ccc(C(=O)CCC(=O)OCC(=O)Nc2ccccc2C#N)cc1	13	-1	0	8	·	·
CCOC(=O)c1ccc(CN(Cc2ccc(Br)cc2)S(=O)(=O)c2c(C)cc(C)cc2C)cc1	-11	-1	0	-1	·	·
CCn1c(N)c(C(=O)NCC2CCCO2)sc1=S (centres undefined)	-5	5.6*	0	-18	1	7
OCCNCCOCCOc1ccc(Cl)cc1	-4	0	1	49	·	·
O=C(NCc1ccc2c(c1)OCO2)C(Cl)(Cl)Cl	5	0	0	15	·	·
NNC(=O)CCCNS(=O)(=O)c1ccc([N+](=O)[O-])cc1	0	5.7*	0	0	1	6
CCOc1ccc(N(C(C)C(=O)Nc2ccc(CC)cc2)S(C)(=O)=O)cc1 (centres undefined)	-2	2	0	11	·	·
CCC(Sc1nc2cc(OC)c(OC)cc2c2nc(C)nn12)C(=O)NCc1ccco1 (centres undefined)	-4	0	0	2	·	·
N#Cc1ccccc1NC(=O)c1ccc(S(=O)(=O)N2CCCC2)cc1	-5	1	0	5	·	·
COC(=O)c1sccc1NC(=S)Nc1ccc(OC)c(OC)c1	-2	6.0*	0	-19	0	4
COC(=O)C1=NNC2C(=O)N(c3ccc(OC)cc3)C(=O)C12 (centres undefined)	8	6.1*	0	18	0	8
CCCCC[C@H](O)/C=C/[C@H]1[C@H](O)CC(=O)[C@@H]1C/C=C\CCCC(=O)NCCO	·	1	·	3	·	·
CNC(=O)/C(C#N)=C/c1c(Oc2ccc(F)cc2)nc2c(C)cccn2c1=O	13	-3	0	8	·	·
SMILES	TEAD-YAP inh	GPR151 activ	FBW7 act	MITF inh	GPR151 confirm	GPR119 counter
COc1ccc([N+](=O)[O-])cc1NC(=O)c1ccc(C)o1	-2	9.7*	0	13	0	-6
Cc1ccccc1-n1cc(CN(C)Cc2c(C(=O)N3CCCCC3)nc3sccn23)cn1	3	0	0	-12	·	·
Cc1ccc(S(=O)(=O)NCC(=O)NN=C2CCC(C)CC2)cc1 (centres undefined)	-1	6.5*	0	-12	-1	-15
FC(F)Oc1ccc(Nc2nccc(-c3cncc(N4CCOCC4)c3)n2)cc1	19	2	0	-2	·	·
CC1=C(C(=O)OCC2CCCO2)C(c2cccc([N+](=O)[O-])c2)C2=C(CCCC2=O)N1 (centres undefined)	8	6.1*	0	4	0	8
COCCCNC(=O)CN(c1cc(Cl)ccc1Cl)S(C)(=O)=O	-6	11*	0	3	0	-9
CCN1CCN(c2c(Cl)cccc2NC(=O)c2ccc(Cl)s2)CC1	-3	-1	0	8	·	·
FC(F)(F)c1ccc(Nc2nc(NC3CC3)c3ncn(-c4ccccc4)c3n2)cc1	-8	0	0	16	·	·
CC12CC(c3c(ccc4ccccc34)O1)C(c1nc3ccccc3s1)C(=O)N2 (centres undefined)	2	1	1	-6	·	·
O=[N+]([O-])c1ccccc1S(=O)(=O)NCc1ccco1	-23	7.1*	0	14	0	13
O=C(N/N=C/c1ccccn1)c1ccccn1	-32	-3	-2	48	·	·
Cc1cccn2c(CNC(C)c3nc(-c4ccccc4)no3)c(C(=O)N3CCCCC3)nc12 (centres undefined)	-10	1	0	-13	·	·
COc1ccc(CNC(=O)COc2ncnc3c(Cl)cc(Cl)cc23)cc1	7	6.9*	0	10	0	10
CCc1ccc(OCC(=O)N/N=C/c2ccc(O)cc2)cc1	10	5.2*	1	6	-1	-4
COC(=O)c1ccccc1NC(=O)CN1C(=O)c2ccc([N+](=O)[O-])cc2C1=O	2	-1	0	8	·	·
CCCCCCCCCCCCCCCC(=O)N[C@H]1CCOC1=O	·	1	·	7	·	·
COc1ccc(Br)cc1/C=N\NC(=O)CNc1ccccc1C	-1	0	0	-3	·	·
COc1ccc(C2CC(c3ccc(Cl)cc3)Nc3ncnn32)c(OC)c1OC (centres undefined)	5	2	0	7	·	·
CC(C)C(=O)Nc1ccc(NC(=O)c2ccccc2Cl)nc1	-39	6.9*	0	2	1	9
COC(=O)c1cc(OC)c(OC)cc1NC(=O)c1cc(Cl)ccc1Cl	-8	6.3*	0	-2	1	2
CC1=CC(=O)C(C(C)C)=C/C1=N\OC(=O)c1ccccc1	-5	-1	0	10	·	·
Cc1cc(OCC(=O)NN2CCOCC2)ccc1[N+](=O)[O-]	-4	5.0*	0	-10	0	5
O=C(Cc1ccc(F)cc1)NCCc1nnc2n1CCN(Cc1cc3ccccc3o1)CC2	5	5.1*	0	-2	0	2
